Measurements reported in PubChem BioAssay (NCATS).
“And” between values parts separate entries of the source, which are not always exact repeats. Equal values may be shown once. Inconclusive results are not listed. The source holds several records for some structures; these can differ, active in one and inactive in another. The source made the active and inactive calls. Unless noted, calls come from the whole dose curve; as a rule, active = well fitted curve in the direction sought with a large enough effect; inconclusive = small, poorly fitted or top-dose-only effect, or another doubt; inactive = no such curve, though single readings can be large; an effect the other way counts as inactive or inconclusive.

Tests used:
[1] = Cell Viability - Hek293 (AID 427;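 active = compounds whose dose-response curve shows a full or clear partial loss of cell viability, called from curve shape rather than a numeric limit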;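 note: potency is the fitted concentration of half-maximal effect; cells exposed to compound for 40 hours at 37 °C before reading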); settings: qHTS
Method in brief: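 Luminescent ATP content (CellTiter-Glo, 20 min at room temperature) was measured after a 40 hr, 37 °C compound exposure of HEK293 cells. AC50 values came from Hill-equation fits of qHTS concentration-response data normalized to DMSO and 100 uM tamoxifen.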

[2] = Cell Viability - SK-N-SH (AID 435; calls by dose curve; note: potency is the fitted concentration of half-maximal effect); settings: SK-N-SH neuroblastoma cell viability qHTS
Method in brief: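 qHTS cytotoxicity: CellTiter-Glo ATP luminescence after 40 h compound exposure of human neuroblastoma SK-N-SH cells at 37 °C. AC50 derived by Hill-equation fitting, with DMSO as basal and 100 uM tamoxifen as full inhibition.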

[3] = Cell Viability - NIH 3T3 (AID 541); settings: NIH 3T3 cell viability, qHTS; activity change, negative = cytotoxicity: at 92.2 µM (top of the series); note: nearly all actives have a fitted effect of over 25% in size; note: potency is the fitted concentration of half-maximal effect;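 for activity change, negative = cytotoxicity: plate controls were DMSO alone for no effect and tamoxifen positive control for full effect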
Method in brief: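 Mouse NIH 3T3 fibroblasts, 1000 cells/well, rested 5 hr at 37 °C, then exposed to compound for 40 hr at 37 °C in complete medium. Viability read as intracellular ATP by CellTiter-Glo luminescence; AC50 from Hill-equation fits of concentration-response data.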

[4] = Cell Viability - HUV-EC-C (AID 542); settings: HUV-EC-C endothelial cell viability, qHTS; series mostly up to 92.2 µM; note: nearly all actives have a fitted effect of over 35% in size; note: potency is the fitted concentration of half-maximal effect; for activity change, negative = cytotoxicity: % is set by controls: 0 for no effect and ±100 for the full control effect
Method in brief: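 HUV-EC-C human vascular endothelial cells, 1000/well, exposed to compound for 40 hr at 37 °C in complete medium. Intracellular ATP was read by CellTiter-Glo luminescence. AC50 came from Hill-equation fits of concentration-response data.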

[5] = Cell Viability - SH-SY5Y (AID 544); settings: SH-SY5Y neuroblastoma cell viability; viability change, negative = cytotoxic: at 92.2 µM (top of the series); note: nearly all actives have a fitted effect of over 55% in size; note: potency is the fitted concentration of half-maximal effect
Method in brief: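 SH-SY5Y human neuroblastoma cells (1500/well) incubated 5 h, then compound-treated 40 h at 37 °C in complete medium. Viability read as intracellular ATP by CellTiter-Glo luminescence after 20 min; AC50 from Hill-equation fits of qHTS concentration-response.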

[6] = Cell Viability - Renal Proximal Tubule (AID 545); settings: renal proximal tubule cells viability; activity change, negative = cytotoxicity: at 91.7 µM (top of the series) unless noted; note: nearly all actives have a fitted effect of over 40% in size; note: potency is the fitted concentration of half-maximal effect
Method in brief: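 Viability taken as intracellular ATP (CellTiter-Glo luminescence) after 40 hr, 37 °C compound treatment of primary proximal tubule cells from rat kidney, 1000 cells/well; Hill-equation fits of qHTS concentration-response data gave AC50.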

[7] = Cell Viability - Mesenchymal (AID 546); settings: mesenchymal cells viability, qHTS; activity change, negative = cytotoxicity: at 91.7 µM (top of the series);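 note: cells exposed to compound for 40 hours before reading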; note: potency is the fitted concentration of half-maximal effect
Method in brief: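 AC50 values reflect the drop in intracellular ATP in a human kidney mesenchymal line derived from normal glomeruli. Treatment lasts 40 hr at 37 °C in complete medium, and the signal comes from CellTiter-Glo luminescence.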

[8] = Cellular Toxicity (caspase-3) MRC-5 (AID 659); settings: MRC-5 cells, luminescence, normalized: DMSO 0%, 10 µM staurosporine 100%; series mostly up to 91.7 µM
Method in brief: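 Concentration-dependent caspase 3/7 activation is measured in human normal lung fibroblasts (MRC-5) following 16-hour treatment. AC50 values come from standard Hill-equation modeling of luminescence normalized to DMSO and 10 uM staurosporine.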

[9] = Cellular Toxicity (caspase-3) Hek293 (AID 664); settings: HEK293 caspase-3 activation, DMSO = 0%, 100 µM tamoxifen = 100%; at 92.2 µM (top of the series);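 note: cells exposed to compound for 16 h at 37 °C before readout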
Method in brief: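 HEK293 cells in complete medium treated 16 h at 37 °C, then Caspase-Glo 3/7 luminescence read after 20 min at room temperature. Normalized to DMSO and 100 uM tamoxifen; AC50 from Hill fit of concentration-response.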

[10] = Cellular Toxicity (caspase-3) NIH 3T3 (AID 666); settings: NIH 3T3 caspase-3 activation, apoptosis/toxicity, 0% DMSO, 100% is 100 µM tamoxifen; series mostly up to 92.2 µM;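 note: caspase signal read after 16 h compound exposure; 0% = DMSO basal and 100% = 100 µM tamoxifen stimulation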
Method in brief: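 Mouse NIH 3T3 fibroblasts (1000/well) treated 16 h at 37 C; caspase-3/7 activity measured by Caspase-Glo 3/7 luminescence after 20 min. Normalized to DMSO and 100 uM tamoxifen; AC50 from Hill fits.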

[11] = Cell Viability - LYMP2-019 (AID 973); settings: LYMP2-019 lymphoblastoid cell line viability; series mostly up to 92.2 µM; note: nearly all actives have a fitted effect of over 55% in size; note: potency is the fitted concentration of half-maximal effect;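 for activity change, negative = cytotoxicity: 0% = DMSO alone and full effect = 92 µM tetraoctylammonium bromide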
Method in brief: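 Human lymphoblastoid LYMP2-019 cells (2500/well) preincubated 5 h at 37 C, then treated 24 h at 37 C in complete medium. Viability by CellTiter-Glo ATP luminescence after 30 min at room temperature; AC50 from Hill fits.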

[12] = Cell Viability - LYMP2-018 (AID 985); settings: LYMP2-018 lymphoblastoid cells, viability (qHTS); series mostly up to 92.2 µM;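 note: compound exposure lasted 24 hr at 37 °C; nearly all actives have a fitted effect of over 50% in size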; note: potency is the fitted concentration of half-maximal effect;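 for activity change, negative = cytotoxicity: plate controls were DMSO only for no effect and tetraoctylammonium bromide at 92 µM for full effect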
Method in brief: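 Human lymphoblastoid LYMP2-018 cells, 2500/well, settled 5 hr at 37 C then exposed to compound 24 hr at 37 C; intracellular ATP measured by CellTiter-Glo luminescence. AC50 from Hill-equation concentration-response fits.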

[13] = molecular target: Tumor necrosis factor (Homo sapiens) (UniProt P01375); assay: qHTS assay to identify small molecules that stimulate Tumor Necrosis Factor-alpha (TNF-alpha) secretion (AID 651757; active = well fitted curve in the direction sought with a large enough effect in the signal ratio; the % refers to the signal ratio; note: 0% is about no effect); settings: Human cells, HTRF 665/615 ratio; series mostly up to 92.2 µM
Tumor necrosis factor (Homo sapiens), sequence (P01375 whole entry, looked up): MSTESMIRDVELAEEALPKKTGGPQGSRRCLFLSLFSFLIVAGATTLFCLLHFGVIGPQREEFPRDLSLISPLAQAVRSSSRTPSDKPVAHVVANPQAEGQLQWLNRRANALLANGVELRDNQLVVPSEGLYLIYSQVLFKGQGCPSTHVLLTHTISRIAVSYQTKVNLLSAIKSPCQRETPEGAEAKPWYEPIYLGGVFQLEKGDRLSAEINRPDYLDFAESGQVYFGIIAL
Method in brief: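 THP-1 cells (3000/well) exposed to compounds 17 hrs at 37 C. Secreted TNF-alpha detected by HTRF with cryptate- and XL665-labeled anti-TNF-alpha antibodies after 3 hr at room temperature.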

[14] = molecular target: Peroxisome proliferator-activated receptor alpha (Homo sapiens) (UniProt Q07869); assay: qHTS assay for small molecule agonists of the peroxisome proliferator-activated receptor alpha (PPARalpha) signaling pathway (AID 651778); settings: PathHunter PPARalpha complementation, chemiluminescence, 6 h; max response: active compounds read high; note: % of control where 0% means no effect
Peroxisome proliferator-activated receptor alpha (Homo sapiens), sequence (Q07869 whole entry, looked up): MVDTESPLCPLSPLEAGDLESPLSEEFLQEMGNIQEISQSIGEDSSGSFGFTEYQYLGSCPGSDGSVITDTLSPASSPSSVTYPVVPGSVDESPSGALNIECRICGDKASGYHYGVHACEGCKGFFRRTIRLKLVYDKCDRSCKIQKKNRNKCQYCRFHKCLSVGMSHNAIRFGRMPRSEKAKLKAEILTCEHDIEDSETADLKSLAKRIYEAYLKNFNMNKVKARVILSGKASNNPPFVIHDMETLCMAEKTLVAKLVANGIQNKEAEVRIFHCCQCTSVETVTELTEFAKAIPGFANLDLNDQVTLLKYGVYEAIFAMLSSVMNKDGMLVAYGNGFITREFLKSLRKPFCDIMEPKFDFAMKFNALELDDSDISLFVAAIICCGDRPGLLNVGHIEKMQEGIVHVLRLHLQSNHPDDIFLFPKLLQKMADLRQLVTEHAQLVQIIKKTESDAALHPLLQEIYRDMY
Method in brief: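 Chemiluminescence from complemented enzyme reported PPARalpha activation in cells after 6 hr of compound treatment at 37 C. The detection reagent was incubated for 60 min at room temperature, and compounds were scored as agonists.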

[15] = Cell Viability - Jurkat (AID 426;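 active = dose-dependent loss of cell ATP signal giving a full or clear fitted curve, ranked by lower potency value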; note: potency is the fitted concentration of half-maximal effect); settings: qHTS
Method in brief: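 Jurkat (Clone E6-1) cells, 5000/well in complete medium, exposed to compounds for 40 hr at 37C; intracellular ATP measured by CellTiter-Glo luminescence after 20 min at room temperature. AC50 from Hill fits.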

[16] = Cell Viability - H-4-II-E (AID 543); settings: H-4-II-E rat hepatoma viability; series mostly up to 92.2 µM; note: nearly all actives have a fitted effect of over 35% in size; note: potency is the fitted concentration of half-maximal effect
Method in brief: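 Rat hepatoma H-4-II-E cells, 1500 per well, treated 40 h at 37 °C in complete medium. Cellular ATP read by CellTiter-Glo luminescence; AC50 from Hill fits of concentration-response.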

[17] = Cellular Toxicity (caspase-3) HUV-EC-C (AID 656); settings: HUV-EC-C cells, caspase-3 activation (apoptosis), vehicle = 0, 100 µM tamoxifen = 100%; series mostly up to 92.2 µM
Method in brief: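 Luminescent Caspase-Glo 3/7 readout after 16 h, 37 °C compound exposure of HUV-EC-C endothelial cells, 1000 per well, complete medium. AC50 derived by Hill fitting, with DMSO as baseline and 100 uM tamoxifen as full activation.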

[18] = Cellular Toxicity (caspase-3) N2a (AID 665); settings: N2a cells, luminescence, normalized: DMSO 0%, 10 µM staurosporine 100%; series mostly up to 92.2 µM;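 note: compound exposure lasted 16 h at 37 °C before readout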
Method in brief: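 Mouse N2a neuroblastoma cells, 1500 per well, treated 16 h at 37 °C in complete medium; caspase-3/7 activity by Caspase-Glo luminescence after 1 h. Normalized to DMSO and 10 uM staurosporine; AC50 from Hill fits.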

[19] = Cell Viability - LYMP1-003 - Assay at 24 hr (AID 963); settings: LYMP1-003 lymphoblastoid cell viability; series mostly up to 92.2 µM; note: potency is the fitted concentration of half-maximal effect;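 for viability change, negative = cytotoxic: plate controls were DMSO only for no effect and tetraoctylammonium bromide positive control for full effect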
Method in brief: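 Human lymphoblastoid LYMP1-003 cells, 2500/well, treated 24 h at 37 C in complete medium. Viability read as intracellular ATP by CellTiter-Glo luminescence after 30 min at room temperature; AC50 from Hill-equation fits of qHTS concentration-response.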

[20] = qHTS assay for cell viability of HEK293 cells (AID 743288); settings: ATP luminescence (CellTiter-Glo), 18 h; max response: active compounds read low; note: nearly all actives have a fitted effect of over 50% in size; note: potency is the fitted concentration of half-maximal effect; for max response: % is set by controls: 0 for no effect and ±100 for the full control effect
Method in brief: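 Total intracellular ATP, measured with a luciferase-coupled reagent, indicates the number of viable HEK293 cells. Exposure to test chemicals lasts 18 h at 37 C in 1,536-well format at 2,000 cells/well.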

Clc1ccc(C(c2ccc(Cl)cc2)C(Cl)Cl)cc1
inactive: Potency [3] | Potency [4] | Potency [7] | outcome [8] | outcome [10] | Potency [11] | Potency [12] | Potency [13] | max response [14] 16.9%
active: Potency [1] 45.4 µM | Potency [2] 43.5 µM | Potency [5] 31.6 µM | activity change, negative = cytotoxicity [6] -88.1% | caspase-3 activation [9] 127%

COP(=O)(OC)O/C(=C\Cl)c1cc(Cl)c(Cl)cc1Cl
inactive: Potency [16] | Potency [6] | Potency [7] | outcome [17] | outcome [8] | caspase-3 activation [9] -4.53% | outcome [18] | outcome [10] | Potency [19] | Potency [11] | Potency [13] | max response [14] -3% | max response [20] -7.38%
active: Potency [15] 32.2 µM | Potency [2] 33.5 µM | viability change, negative = cytotoxic [5] -89.6%

O=C(O)C1C(C(=O)O)C2(Cl)C(Cl)=C(Cl)C1(Cl)C2(Cl)Cl (stereo not given)
inactive: Potency [15] > 92 µM | Potency [1] > 92 µM | Potency [2] > 92 µM | Potency [3] | Potency [4] | Potency [16] | Potency [5] | Potency [6] | Potency [7] | outcome [17] | outcome [8] | caspase-3 activation [9] 1.7% | outcome [18] | outcome [10] | Potency [19] | Potency [11] | Potency [12] | Potency [13] | max response [14] 10.1% | max response [20] 0.0125%

O=C(CCl)c1ccccc1
inactive: outcome [17] | outcome [8] | caspase-3 activation [9] -9.68% | outcome [18] | outcome [10] | Potency [19] | Potency [13] | max response [14] -2.05% and -1.03% | max response [20] -16%
active: Potency [15] 9.5 µM | Potency [2] 15.4 µM | Potency [3] 15.8 µM | Potency [16] 15.8 µM | Potency [5] 7.94 µM | activity change, negative = cytotoxicity [7] -109% | Potency [11] 10 µM | Potency [12] 10 µM | Potency [20] 35.5 µM

ClC1=C(Cl)C2(Cl)C3C(Cl)C(Cl)CC3C1(Cl)C2(Cl)Cl (stereo not given)
inactive: Potency [3] | Potency [7] | outcome [8] | outcome [10] | Potency [19] | Potency [11] | Potency [12] | Potency [13]
active: Potency [15] 60.7 µM | Potency [1] 72.7 µM | viability change, negative = cytotoxic [5] -97.5% | caspase-3 activation [9] 204%

C[C@@H]1CC[C@@]2(OC1)O[C@H]1[C@@H](O)[C@H]3[C@@H]4CC[C@H]5C[C@@H](O[C@@H]6O[C@H](CO)[C@H](O[C@@H]7O[C@H](CO)[C@@H](O)[C@H](O[C@@H]8OC[C@@H](O)[C@H](O)[C@H]8O)[C@H]7O[C@@H]7O[C@H](CO)[C@@H](O)[C@H](O[C@@H]8O[C@H](CO)[C@@H](O)[C@H](O)[C@H]8O)[C@H]7O)[C@H](O)[C@H]6O)[C@H](O)C[C@]5(C)[C@H]4CC[C@]3(C)[C@H]1[C@@H]2C
active: Potency [15] 0.573 µM | Potency [1] 27.5 µM | Potency [2] 28.5 µM | Potency [3] 31.6 µM | Potency [4] 25.1 µM | Potency [16] 20 µM | Potency [5] 15.8 µM | Potency [6] 7.94 µM | Potency [7] 31.6 µM | Potency [19] 7.94 µM | Potency [11] 12.6 µM | Potency [12] 25.1 µM | Potency [20] 25.1 µM
inactive: outcome [17] | outcome [8] | caspase-3 activation [9] -8.63% | outcome [18] | outcome [10] | Potency [13] | max response [14] -5.72%
